Structures are written as SMILES. The panel holds about 83,000 compounds, 20% with a hit somewhere; the sample as a whole holds those more often.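 Method: cells in 96-well plates; compound added at one concentration; 48 h incubation; percent growth measured; values under 10 scored active.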 Values without a mark were called inactive. Activity calls are given as the source filed them.

The results in this text go back to PubChem BioAssay (NCI).

Common to all, as to experiment: NCI-60 one-dose screen, 48 h (100 = growth as untreated, 0 = no growth, -100 = all killed)
Settings in all cases: 10 µM unless noted

The subject of assay [1] is T-47D breast.
Assay [2] has as its system BT-549 breast.
Assay [3] concerns MDA-MB-435 melanoma.
For assay [4], the system named is SW-620 colon.
Assay [5] relates to MCF7 breast.
Assay [6] deals with HCT-116 colon.
The test system of assay [7] is HCC-2998 colon.
Assay [8] has as its system KM12 colon.

For the molecule `C/C(=N\O)C(=O)NCCCCCC(=O)Nc1ccccc1`, the growth in assay [1] is 86.5%; in assay [2], 88.6%; in assay [3], 101%; in assay [4] it was 104%; in assay [5], 95.1%; in assay [6], 100%. In addition, the growth in assay [7] was 101%; in assay [8] it was 103%.
Take `O=C1/C(=C/c2ccccc2[N+](=O)[O-])COc2ccc(O)cc21`: the growth in assay [1] was 18%; in assay [2], 26.7%; in assay [3], -34.2% (active); in assay [4] it was -57.8% (active); in assay [5] it was 10.9%; in assay [6] it was -13.8% (active). The growth was 29% in assay [7] and 25.4% in assay [8].
Turning to `CCCCCCCC/C=C\CCCCCCCCOc1ccc(CC(=O)NCC[N+](C)(C)C)cc1`, the growth in assay [1] was 85%; in assay [2], 74.3%; in assay [3], 86.5%; in assay [4], 74.2%; in assay [5] it was 73.7%; in assay [6], 68.2%. For the same molecule, the growth in assay [7] is 43.1%; in assay [8] it was 35.7%.
As for `COc1cc(-c2nc3occn3c2-c2ccnc(NCCCNS(=O)(=O)c3ccccc3)n2)ccc1F`, the growth in assay [1] was 8.36% (active); in assay [2], 29.7%; in assay [3], 9.04% (active); in assay [4], 65.2%; in assay [5], 20.5%; in assay [6] it was 34.3%. The growth is 69.1% in assay [7] and 30% in assay [8].
As for `O=C(CN1C(=O)/C(=C/c2ccco2)SC1=S)NCCc1c[nH]c2ccc(F)cc12`, the growth in assay [1] is 103%; in assay [2] it was 97.4%; in assay [3] it was 104%; in assay [4], 107%; in assay [5] it was 97.5%; in assay [6], 96.6%. Moreover, the growth was 115% in assay [7] and 101% in assay [8].
On to `COc1cccc(Nc2ccnc3[nH]c4ccc([N+](=O)[O-])cc4c23)c1`, for which the growth is 41.8% in assay [1]; 80.3% in assay [2]; -24.4% (active) in assay [3]; 56.5% in assay [4]; 19.7% in assay [5]; 24.5% in assay [6]. Also, the values for the growth in assay [7] and in assay [8] were 84.8% and 27.2%, respectively.
Consider `CCOC(=O)c1c(NC(=O)c2ccc(OC)cc2)sc2c(CN(C)C)c(O)ccc12`, for which the growth was 77.3% in assay [1]; 95.5% in assay [2]; 68.8% in assay [3]; 70.4% in assay [4]; 70.4% in assay [5]; 51.3% in assay [6]. Further, the growth is 23.1% in assay [7] and 81.8% in assay [8].
Regarding `COc1cc2c3c(n(CCCCNCCCn4c5c(c6cc(OC)c(OC)cc6c4=O)C(=O)c4cc6c(cc4-5)OCO6)c(=O)c2cc1OC)-c1cc2c(cc1C3=O)OCO2`, the growth in assay [1] is 88.7%; in assay [2], 106%; in assay [3] it was 105%; in assay [4], 95.2%; in assay [5], 93.6%; in assay [6] it was 93.9%. Also, the growth in assay [7] was 105%; in assay [8], 93.8%.
Take `COc1cc2c(/C=C3\C(=O)Nc4ccccc43)c(C(=O)O)[nH]c2cc1C`: the growth is 113% in assay [1]; 102% in assay [2]; 105% in assay [3]; 120% in assay [4]; 72% in assay [5]; 96.5% in assay [6]. The growth was 103% in assay [7] and 99.8% in assay [8].
On to `CC/C=C1/C(=O)C=C[C@@H]1C/C=C\CCCC(=O)OC`, for which the growth in assay [1] is 62.4%; in assay [2], 16.6%; in assay [3], 4.2% (active); in assay [4] it was 14.9%; in assay [5], 15.6%; in assay [6] it was -59.6% (active). The growth in assay [7] was 114%; in assay [8], 17.1%.
Regarding `CCc1ccc(CCC(=O)Nc2ncc(Cc3ccc(Cl)cc3)s2)o1`, the growth in assay [1] was 37%; in assay [2], 61.3%; in assay [3], -64.3% (active); in assay [4] it was 18.6%; in assay [5] it was 20%; in assay [6], 29.3%. In addition, the growth in assay [7] is 46.9%; in assay [8], 21.6%.
`CCN1C(=O)N(CC)C2C1NN=c1s/c(=C\c3cc4ccccc4[nH]3)c(=O)n12` (configuration not stated): the growth is 2.04% (active) in assay [1]; 12.2% in assay [2]; -9.5% (active) in assay [3]; 19.8% in assay [4]; 3.88% (active) in assay [5]; 9.85% (active) in assay [6]. In addition, the growth in assay [7] and in assay [8] was 10.3% throughout.
Consider `Oc1c(CN2CCCC2)cc(COCc2ccccc2)c2cccnc12`, for which the growth in assay [1] was 5.66% (active); in assay [2], 27.2%; in assay [3], 33.5%; in assay [4], 22.3%; in assay [5], 10% (active); in assay [6], 9.16% (active). The growth was 49.7% in assay [7] and 28.7% in assay [8].
Turning to `O=P(O)(O)OCC1OC(n2cnc3c(NCc4ccccc4)ncnc32)C(O)C1O` (configuration not stated), the growth is 22.1% in assay [1]; -18.8% (active) in assay [2]; 25.4% in assay [3]; 24.5% in assay [4]; 27.6% in assay [5]; 7.45% (active) in assay [6]. Further, the growth in assay [7] was 29.9%; in assay [8], 80.7%.
As for `COc1cc2c(cc1O)[C@@]1(C)[C@H](c3ccccc3Br)OC(=O)N1CC2`, the growth in assay [1] was 65.4%; in assay [2] it was 92.8%; in assay [3] it was 92.1%; in assay [4], 104%; in assay [5] it was 99.1%; in assay [6], 77.1%. Also, the growth in assay [7] was 99%; in assay [8], 89.7%.
Consider `Cn1ncc2ccc(-c3nc(-c4ccccc4)[nH]c3-c3n[nH]c(=O)n3C3CC3)cc21`, for which the growth was 82.7% in assay [1]; 106% in assay [2]; 100% in assay [3]; 100% in assay [4]; 90.2% in assay [5]; 86.3% in assay [6]. Further, the values for the growth in assay [7] and in assay [8] were 103% and 99.2%, respectively.
As to `CC1=C(C(=O)n2c3ccccc3c3ccccc32)C(c2cccc([N+](=O)[O-])c2)C(C(=O)n2c3ccccc3c3ccccc32)=C(C)N1`, the growth was 80.5% in assay [1]; 102% in assay [2]; 117% in assay [3]; 100% in assay [4]; 94.8% in assay [5]; 91.8% in assay [6]. Moreover, the growth is 102% in assay [7] and 94.8% in assay [8].
`O=C(Nc1cccnc1Nc1ccc(Cl)cc1)c1cn(Cc2ccc(F)cc2)nn1`: the growth in assay [1] was 90.5%; in assay [2] it was 88%; in assay [3], 97.2%; in assay [4], 114%; in assay [5] it was 92.8%; in assay [6], 84.6%. The growth was 100% in assay [7] and 102% in assay [8].
`C#CC#CC#CC#CC#CC#CC#CC#CC[C@H]1OC[C@H](COC(=O)O[C@@H](C(=O)O[C@H]2C[C@@]3(O)[C@@H](OC(=O)c4ccccc4)[C@@H]4[C@]5(OC(C)=O)CO[C@@H]5C[C@H](O)[C@@]4(C)C(=O)[C@H](OC(C)=O)C(=C2C)C3(C)C)[C@@H](NC(=O)c2ccccc2)c2ccccc2)O1`: the growth in assay [1] was 40.6%; in assay [2], 53.2%; in assay [3], -57.8% (active); in assay [4] it was 38%; in assay [5] it was 24.4%; in assay [6], 15.5%. Besides, the growth in assay [7] is 38.2%; in assay [8], 18%.
In the case of `O=c1nc(Nc2nc3ccccc3s2)[nH]c(=O)c2ccccc12`, the growth was 78.9% in assay [1]; 97.5% in assay [2]; 99.9% in assay [3]; 101% in assay [4]; 92.2% in assay [5]; 103% in assay [6]. For the same molecule, the growth in assay [7] is 98.4%; in assay [8], 98.5%.
For `COc1ccc(-c2ccc(-c3ccc(C(=N)N)cn3)s2)cc1`, the growth is 74.3% in assay [1]; 88.1% in assay [2]; 97% in assay [3]; 8.29% (active) in assay [4]; 44.1% in assay [5]; -20.8% (active) in assay [6]. Besides, the growth in assay [7] is 81.3%; in assay [8] it was 61.6%.
For the molecule `O=C(O)c1cccc(N/C=C/C(=O)c2cc3cc(Br)ccc3oc2=O)c1`, the growth in assay [1] was 90.5%; in assay [2], 86.1%; in assay [3], 96.5%; in assay [4], 98.1%; in assay [5], 88.4%; in assay [6], 93.3%. Besides, the growth is 105% in assay [7] and 95.8% in assay [8].
For `O=C(CBr)CN1C(=O)c2ccccc2C1=O`, the growth in assay [1] was 93.9%; in assay [2], 111%; in assay [3] it was 103%; in assay [4], 109%; in assay [5] it was 97.7%; in assay [6], 102%. Moreover, the values for the growth in assay [7] and in assay [8] were 98.8% and 97.6%, respectively.
Consider `Cc1ccc(C(=O)c2ccc(CC(=O)N/N=C/c3ccc(O)cc3O)n2C)cc1`, for which the growth in assay [1] is 50.2%; in assay [2] it was 50.8%; in assay [3] it was 63.1%; in assay [4], 42.2%; in assay [5], 39.2%; in assay [6], 34.9%. Besides, the growth was 59.6% in assay [7] and 36.1% in assay [8].
With `CCc1cccc(Sc2cc(C(=O)N3Cc4ccc(OCCN(C)C)cc4C3)ccc2O)c1`, the growth in assay [1] is 37.2%; in assay [2], 70.1%; in assay [3] it was 64.1%; in assay [4] it was 41.9%; in assay [5], 24.8%; in assay [6], 49.5%. Moreover, the growth in assay [7] is 75%; in assay [8], 23.5%.
Consider `CC(C)CN1CC(C(=O)Nc2ccc3c(c2)-c2ccccc2C3)CC1=O` (configuration not stated), for which the growth in assay [1] is 61.5% [50 µM]; in assay [2], 65% [50 µM]; in assay [3] it was 90.2% [50 µM]; in assay [4], 93.3% [50 µM]; in assay [5] it was 52.9% [50 µM]; in assay [6] it was 64.1% [50 µM]. In addition, the growth is 64.4% [50 µM] in assay [7] and 74% [50 µM] in assay [8].
Consider `CC1(C)CC[C@]2(C(=O)N3CCOCC3)CC[C@]3(C)C(=CC[C@@H]4[C@@]5(C)C/C(=C/c6ccncc6)C(=O)C(C)(C)[C@@H]5CC[C@]43C)[C@@H]2C1`, for which the growth in assay [1] was 20.2%; in assay [2], -2.62% (active); in assay [3], 6.81% (active); in assay [4], 10.4%; in assay [5], 8.43% (active); in assay [6], -32.6% (active). For the same molecule, the growth in assay [7] is -24.5% (active); in assay [8] it was 6.58% (active).
In the case of `CCCCCCCC/C=C\CCCCCCCCOc1ccccc1CC(=O)NCC[N+]1(C)CCCCC1`, the growth in assay [1] was 59.9%; in assay [2], 47.9%; in assay [3] it was 41.5%; in assay [4] it was 61.1%; in assay [5], 80%; in assay [6], 48.2%. The growth is 57.5% in assay [7] and 22.5% in assay [8].
For the molecule `CC(C)(C)c1cc(C=Nc2cccc(C(F)(F)F)c2)c(O)c(C(C)(C)C)c1`, the growth is 88.5% in assay [1]; 106% in assay [2]; 108% in assay [3]; 101% in assay [4]; 97.7% in assay [5]; 94.1% in assay [6]. Moreover, the growth in assay [7] was 108%; in assay [8], 102%.
